For part of these data: Entries with a potency or affinity are not part of this list. Calls of active or inactive are those of the source.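 Rule for the calls, unless noted: active = primary screen hit whose fluorescence ratio, in both repeats, exceeds the weak agonist control mean by 3 SD; inactive = the rest.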
How the values were obtained:
[1] = test system: TRPC4 beta (transient receptor potential cation channel C4), mouse; assay: activators of mouse TRPC4 channel, confirmation, cell-based, Fluo4 calcium, HEK293 TRPC4beta/mu-opioid, duplicates, 10 µM (AID 2426;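 active = fluorescence ratio normalized to control raised more than 50% in primary screen plus both repeat runs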); conditions: Fluo4 calcium fluorescence, at 10 µM; hits give high values
[2] = test system: transient receptor potential cation channel C4 beta (TRPC4), mouse; assay: activators of mouse TRPC4 channel, confirmation, cell-based, second round, Fluo4, HEK293 TRPC4beta/mu-opioid, 1 µM (AID 2461;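 active = primary screen active and over 50% activation in each of two duplicate runs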); conditions: Fluo4 calcium fluorescence, at 1 µM; hits give high values
[3] = test system: TRPC4 (transient receptor potential cation channel C4 beta), mouse; assay: positive allosteric modulators of mouse TRPC4, confirmation, cell-based, second round, Fluo-4, HEK293 TRPC4beta/mu-opioid, 1 µM (AID 2554); conditions: DAMGO EC20, Fluo-4 calcium flux, at 1 µM; hits give high values
[4] = test system: TRPC4 beta (transient receptor potential cation channel C4), mouse; assay: positive allosteric modulators of mouse TRPC4, confirmation, cell-based, Fluo-4, HEK293 TRPC4beta/mu-opioid (AID 2555;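 active = primary screen hit whose calcium fluorescence ratio, in both repeats, exceeds the weak agonist control mean by 3 SD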); conditions: DAMGO EC20, Fluo-4 calcium flux, at 10 µM; hits give high values
[5] = biological target: Short transient receptor potential channel 4 (Mus musculus) (UniProt Q9QUQ5); assay: inhibitors of mouse TRPC4 channel, confirmation, cell-based, Fluo4, HEK293 TRPC4beta/mu-opioid (AID 2636;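 active = calcium signal cut by more than 3 SD below the full-agonist control yet still positive, in both repeats and the earlier primary screen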); conditions: DAMGO, Fluo4 calcium flux, at 10 µM; hits give high values
Chain of Short transient receptor potential channel 4 (Mus musculus) (Q9QUQ5 whole entry, looked up): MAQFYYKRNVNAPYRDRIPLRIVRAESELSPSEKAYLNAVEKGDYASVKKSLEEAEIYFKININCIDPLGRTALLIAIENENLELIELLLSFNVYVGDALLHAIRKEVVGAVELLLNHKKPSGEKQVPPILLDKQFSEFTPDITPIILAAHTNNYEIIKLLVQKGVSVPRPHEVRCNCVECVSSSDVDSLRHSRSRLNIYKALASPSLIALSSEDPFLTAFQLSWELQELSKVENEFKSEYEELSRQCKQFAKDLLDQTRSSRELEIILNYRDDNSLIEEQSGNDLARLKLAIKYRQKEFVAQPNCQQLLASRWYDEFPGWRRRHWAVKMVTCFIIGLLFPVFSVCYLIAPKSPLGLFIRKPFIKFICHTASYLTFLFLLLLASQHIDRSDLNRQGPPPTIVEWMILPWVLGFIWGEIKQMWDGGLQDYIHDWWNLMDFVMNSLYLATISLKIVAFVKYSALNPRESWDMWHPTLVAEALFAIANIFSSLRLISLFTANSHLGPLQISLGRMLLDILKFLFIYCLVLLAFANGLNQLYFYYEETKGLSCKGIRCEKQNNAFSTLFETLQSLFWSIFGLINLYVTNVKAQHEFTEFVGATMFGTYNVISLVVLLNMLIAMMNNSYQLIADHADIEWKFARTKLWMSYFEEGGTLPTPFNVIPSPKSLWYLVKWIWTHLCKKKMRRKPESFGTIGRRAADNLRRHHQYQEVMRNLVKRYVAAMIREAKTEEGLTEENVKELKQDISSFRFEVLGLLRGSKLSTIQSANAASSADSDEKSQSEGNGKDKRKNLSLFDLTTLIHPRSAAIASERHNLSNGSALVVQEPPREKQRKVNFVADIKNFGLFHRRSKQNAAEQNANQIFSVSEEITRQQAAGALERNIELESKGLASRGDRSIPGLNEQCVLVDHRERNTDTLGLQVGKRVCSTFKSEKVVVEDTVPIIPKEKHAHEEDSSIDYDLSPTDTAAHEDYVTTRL

[6] = biological target: Short transient receptor potential channel 4 (Mus musculus) (UniProt Q9QUQ5); assay: inhibitors of mouse TRPC4 channel, confirmation, cell-based, second round, Fluo4, HEK293 TRPC4beta/mu-opioid, 1 µM (AID 2637;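 active = calcium signal ratio cut to more than 3 SD under the fully stimulated control mean yet still positive, in both repeats and the primary screen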;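 for inhibition: percent of integrated ratio relative to wells lacking test compound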); conditions: Fluo4 calcium flux, DAMGO, at 1 µM; hits give high values
[7] = biological target: Short transient receptor potential channel 4 (Mus musculus) (UniProt Q9QUQ5); assay: mouse TRPC4 channel activators, dose response, cell-based, HEK293 TRPC4/mu-opioid, Fluo-4 calcium (AID 434937;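 active = primary screen activator hit with a dose response curve and TRPC4 channel activation at any tested dose; inactive = no activation, no dose response, or not a primary hit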)
[8] = biological target: Short transient receptor potential channel 4 (Mus musculus) (UniProt Q9QUQ5); assay: TRPC4 positive allosteric modulators, dose response, cell-based, HEK293 TRPC4/mu-opioid, Fluo-4 calcium, EC20 DAMGO (AID 434941;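 active = earlier screen potentiator hit that boosts the TRPC4 ion channel at some dose, with a dose response; inactive = no potentiation, no dose response, or not a prior hit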;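 note: calcium entry triggered by an EC20 dose of DAMGO at the co-expressed mu-opioid receptor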)
[9] = biological target: Short transient receptor potential channel 6 (Mus musculus) (UniProt Q61143); assay: inhibition of mouse TRPC6 channel, confirmation, selectivity assay for TRPC4 inhibitor project, cell-based, HEK293, membrane potential dye, duplicate (AID 434948;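 active = active in primary screen and both duplicates, each dropping signal beyond three positive-control SD with fluorescence still positive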); conditions: HEK293 TRPC6, membrane potential dye fluorescence, at 10 µM, stimulated with maximal-effect acetylcholine; hits give high values
Chain of Short transient receptor potential channel 6 (Mus musculus) (Q61143 whole entry, looked up): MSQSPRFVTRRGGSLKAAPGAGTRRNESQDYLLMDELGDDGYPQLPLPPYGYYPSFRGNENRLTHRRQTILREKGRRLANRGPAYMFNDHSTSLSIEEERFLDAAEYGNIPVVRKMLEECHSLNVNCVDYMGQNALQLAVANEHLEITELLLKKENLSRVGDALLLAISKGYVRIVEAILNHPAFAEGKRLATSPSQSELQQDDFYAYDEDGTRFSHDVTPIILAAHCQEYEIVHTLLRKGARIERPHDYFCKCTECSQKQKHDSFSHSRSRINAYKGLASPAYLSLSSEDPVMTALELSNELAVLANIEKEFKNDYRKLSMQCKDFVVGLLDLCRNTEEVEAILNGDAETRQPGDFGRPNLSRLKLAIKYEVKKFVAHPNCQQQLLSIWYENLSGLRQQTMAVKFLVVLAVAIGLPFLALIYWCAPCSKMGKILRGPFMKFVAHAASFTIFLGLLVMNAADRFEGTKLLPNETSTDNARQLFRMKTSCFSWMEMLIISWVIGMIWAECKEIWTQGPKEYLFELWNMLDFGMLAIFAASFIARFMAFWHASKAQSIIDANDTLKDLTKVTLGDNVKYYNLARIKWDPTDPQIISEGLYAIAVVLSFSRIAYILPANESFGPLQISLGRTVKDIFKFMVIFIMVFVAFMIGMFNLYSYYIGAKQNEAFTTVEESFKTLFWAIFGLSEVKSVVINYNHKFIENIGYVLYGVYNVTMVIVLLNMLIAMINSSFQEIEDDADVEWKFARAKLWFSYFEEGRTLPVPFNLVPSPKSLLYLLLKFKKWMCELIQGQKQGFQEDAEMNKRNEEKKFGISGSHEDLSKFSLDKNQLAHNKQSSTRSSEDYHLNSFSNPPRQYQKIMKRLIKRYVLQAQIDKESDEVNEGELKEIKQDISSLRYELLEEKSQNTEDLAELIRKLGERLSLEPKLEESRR

[10] = biological target: Short transient receptor potential channel 6 (Mus musculus) (UniProt Q61143); assay: activation of mouse TRPC6 channel, confirmation, selectivity assay for TRPC4 activator project, cell-based, HEK293, membrane potential dye, duplicate (AID 434950;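 active = membrane potential signal rise above negative control mean plus 3 SD in both duplicates, also active in the earlier TRPC4 screen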;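 for activation: 0% = buffer only wells and 100% = acetylcholine maximal-effect wells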); conditions: HEK293 TRPC6, membrane potential fluorescence, at 10 µM; hits give high values
[11] = biological target: Short transient receptor potential channel 6 (Mus musculus) (UniProt Q61143); assay: TRPC6 potentiation by TRPC4 potentiator hits, confirmation, selectivity assay for TRPC4 potentiator project, HEK293 cells, membrane potential dye, duplicate (AID 434952;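 active = compound raising the membrane signal above positive-control mean plus 3 SD in both repeats, and a primary screen hit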); conditions: HEK293 TRPC6, membrane potential dye fluorescence, at 10 µM, maximal acetylcholine added after compound; hits give high values
[12] = biological target: Short transient receptor potential channel 4 (Mus musculus) (UniProt Q9QUQ5); assay: calcium flux activators in TRPC4/5HT1a cells, counter-screen for TRPC4 activator project, cell-based, second counter screen, HEK293 TRPC4/5HT1a, Fluo-4 (AID 434977;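 active = calcium signal rise above buffer-control mean plus 5 SD in both duplicates, and also a hit in the primary screen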); conditions: Fluo-4 calcium flux, at 10 µM; hits give high values
[13] = calcium flux inhibitors in TRPC4/5HT1a cells, confirmation, counter-screen for TRPC4 inhibitor project, cell-based, second counter screen, HEK293 TRPC4/5HT1a, Fluo-4 (AID 434978;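 active = primary screen active whose calcium signal fell more than 3 SD beyond the full-serotonin control mean in both duplicate plates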;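 for outcome: serotonin given first at submaximal then at maximal dose after compound preincubation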); conditions: Fluo-4 calcium flux, at 10 µM, serotonin added to trigger calcium flux; hits give high values
[14] = test system: TRPC4 (mouse), co-expressed with 5HT1a in HEK293; assay: calcium flux potentiators in TRPC4/5HT1a cells, confirmation, counter-screen for TRPC4 potentiator project, cell-based, second counter screen, HEK293 TRPC4/5HT1a, Fluo-4 (AID 434979;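 active = signal rise over 3 SD above mean of control wells given weak agonist, in both repeats and first screen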); conditions: Fluo-4 calcium flux, at 10 µM, serotonin added at its EC20 dose; hits give high values
[15] = calcium flux activation in mu-opioid HEK293 cells, confirmation, counter-screen for TRPC4 activator project, cell-based, HEK293 mu-opioid receptor line (AID 449723;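 active = hit in primary screen, with calcium signal over 5 SD above buffer well mean in both duplicates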;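 note: counter screen cells carry the mu-opioid receptor alone and lack TRPC4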); conditions: Fluo-4 calcium fluorescence, at 10 µM; hits give high values
[16] = calcium flux enhancement in mu-opioid HEK293 cells, confirmation, counter-screen for TRPC4 allosteric potentiator project, cell-based, HEK293 mu-opioid receptor line (AID 449724;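 active = calcium signal rise more than 3 SD above the low-dose agonist control mean, in both duplicate plates and the primary screen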); conditions: Fluo-4 calcium flux, at 10 µM, compound added before EC20 DAMGO stimulus; hits give high values

Cc1ccc(-n2nc(-c3cccs3)cc2C(=O)NCC2CCCO2)c(C)c1 (stereo not given)
active: inhibition [5] 79% | activation [10] 32%
inactive: outcome [1] | outcome [2] | outcome [3] | outcome [4] | outcome [6] | outcome [7] | outcome [8] | outcome [9] | outcome [11] | outcome [12] | outcome [13] | outcome [14] | outcome [15] | outcome [16]

CCOc1ccccc1-n1c(SCC(=O)Nc2nccs2)nnc1-c1ccoc1C
inactive: outcome [1] | outcome [2] | outcome [3] | outcome [4] | outcome [7] | outcome [8] | outcome [9] | outcome [10] | outcome [11] | outcome [12] | outcome [13] | outcome [14] | outcome [15] | outcome [16]
active: inhibition [5] 52% | inhibition [6] 44%

COc1ccccc1N1CCc2c(C)nc3c(OC)cccc3c21
inactive: outcome [1] | outcome [2] | outcome [3] | outcome [4] | outcome [7] | outcome [8] | outcome [10] | outcome [11] | outcome [12] | outcome [14] | outcome [15] | outcome [16]
active: inhibition [5] 92% | inhibition [6] 44% | inhibition [9] 29% | inhibition [13] 16.3%

CCOc1cc(CNCCCN2CCOCC2)cc(Br)c1OCC(=O)Nc1cccc(C(F)(F)F)c1
active: inhibition [5] 101% | inhibition [6] 40% | inhibition [13] 30.5%
inactive: outcome [1] | outcome [2] | outcome [3] | outcome [4] | outcome [7] | outcome [8] | outcome [9] | outcome [10] | outcome [11] | outcome [12] | outcome [14] | outcome [15] | outcome [16]

COc1cc(/C=C2\SC(=O)N(c3ccccc3Cl)C2=O)cc([N+](=O)[O-])c1O
active: inhibition [5] 84% | inhibition [13] 26%
inactive: outcome [1] | outcome [2] | outcome [3] | outcome [4] | outcome [6] | outcome [7] | outcome [8] | outcome [9] | outcome [10] | outcome [11] | outcome [12] | outcome [14] | outcome [15] | outcome [16]

O=c1c2ccccc2nc(SCc2ccccc2)n1CC1CCCO1 (stereo not given)
inactive: outcome [1] | outcome [2] | outcome [3] | outcome [4] | outcome [6] | outcome [7] | outcome [8] | outcome [9] | outcome [10] | outcome [11] | outcome [12] | outcome [14] | outcome [15] | outcome [16]
active: inhibition [5] 54% | inhibition [13] 18.9%

Cc1ccc2c(c1)N(C(=O)CCC(=O)Nc1ccccc1Br)CC(C)O2 (stereo not given)
inactive: outcome [1] | outcome [2] | outcome [3] | outcome [4] | outcome [7] | outcome [8] | outcome [9] | outcome [10] | outcome [11] | outcome [12] | outcome [14] | outcome [15] | outcome [16]
active: inhibition [5] 90% | inhibition [6] 46% | inhibition [13] 31.8%

Cc1cccc(-c2nnc(SCc3nc4ccccc4[nH]3)n2Cc2ccco2)c1
inactive: outcome [1] | outcome [2] | outcome [3] | outcome [4] | outcome [6] | outcome [7] | outcome [8] | outcome [9] | outcome [10] | outcome [11] | outcome [12] | outcome [14] | outcome [15] | outcome [16]
active: inhibition [5] 90% | inhibition [13] 26.7%

Cc1[nH]n(C)c(=O)c1C(=O)c1c(-c2c(Cl)cccc2Cl)noc1C
active: inhibition [5] 90% | inhibition [6] 42% | inhibition [13] 27.3%
inactive: outcome [1] | outcome [2] | outcome [3] | outcome [4] | outcome [7] | outcome [8] | outcome [9] | outcome [10] | outcome [11] | outcome [12] | outcome [14] | outcome [15] | outcome [16]

Cc1ccc2c(c1)N(C(=O)CCC(=O)Nc1ccccc1Cl)CC(C)O2 (stereo not given)
inactive: outcome [1] | outcome [2] | outcome [3] | outcome [4] | outcome [6] | outcome [7] | outcome [8] | outcome [9] | outcome [10] | outcome [11] | outcome [12] | outcome [13] | outcome [14] | outcome [15] | outcome [16]
active: inhibition [5] 73%

Cc1ccc(C)c2nc3sc(C(=O)O)cc3cc12
inactive: outcome [1] | outcome [2] | outcome [3] | outcome [4] | outcome [6] | outcome [7] | outcome [8] | outcome [9] | outcome [10] | outcome [11] | outcome [12] | outcome [14] | outcome [15] | outcome [16]
active: inhibition [5] 83% | inhibition [13] 30.9%

Cc1c(CCOC(=O)c2cccc([N+](=O)[O-])c2)sc[n+]1CC(=O)c1ccccc1
inactive: outcome [1] | outcome [2] | outcome [3] | outcome [4] | outcome [6] | outcome [7] | outcome [8] | outcome [9] | outcome [10] | outcome [11] | outcome [12] | outcome [14] | outcome [15] | outcome [16]
active: inhibition [5] 88% | inhibition [13] 28.9%

COc1ccc(CNC(=O)CN(C)Cc2ccccc2F)cc1OC
active: inhibition [5] 86% | inhibition [13] 34.9%
inactive: outcome [1] | outcome [2] | outcome [3] | outcome [4] | outcome [6] | outcome [7] | outcome [8] | outcome [9] | outcome [10] | outcome [11] | outcome [12] | outcome [14] | outcome [15] | outcome [16]

CN(C)CCN1C(=O)C2C(C(=O)Nc3cc(Cl)cc(Cl)c3)C3C=CC2(O3)C1C(=O)NC1CCCCC1 (stereo not given)
active: inhibition [5] 71%
inactive: outcome [1] | outcome [2] | outcome [3] | outcome [4] | outcome [6] | outcome [7] | outcome [8] | outcome [9] | outcome [10] | outcome [11] | outcome [12] | outcome [13] | outcome [14] | outcome [15] | outcome [16]

Cc1ccc(CSc2nc(-c3ccccc3)c(C#N)c(=O)[nH]2)cc1
active: inhibition [6] 49% | inhibition [13] 12%
inactive: outcome [1] | outcome [2] | outcome [3] | outcome [4] | outcome [5] | outcome [7] | outcome [8] | outcome [9] | outcome [10] | outcome [11] | outcome [12] | outcome [14] | outcome [15] | outcome [16]

From PubChem BioAssay
